An excerpt weighted towards active compounds, which were near 6.2% of everything screened.
FMDV antiviral = foot and mouth disease virus antiviral activity; Potency, µM (titrated, usually from 57.9 µM), most hits filed as inhibitors; FMDV antiviral cell-based qHTS; hit rate 1.2% among 410,000; calls by dose curve; tested in HEK293T cells; note: read-out not given here; nearly all actives have a fitted effect of over 45% in size
HCMV inh = inhibitors of human cytomegalovirus; HFF cells, HCMV-luciferase reporter, 72 h; active compounds read low; activity change, negative = inhibition, % at 57.5 µM; hit rate 4.5% among 410,000; AID 1259415; in the data active = activity change below about -60%; inconclusive = no clear call, values can overlap the other calls; inactive = above about -39%
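Luciferase read-out from HCMV-luciferase-infected HFFs (MOI 1 PFU/cell) 72 h post infection at 37C; compounds added after 16 h cell attachment; activity normalized between buffer-only basal and Salinomycin (10uM) inhibitor controls.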
Marburg entry inh = Marburg virus entry inhibition; Potency, µM (series often up to 37.8 µM), actives largely listed as inhibitors; Marburg virus pseudotyped entry inhibition, cell reporter; hit rate 1.8% among 300,000; calls by dose curve; tested in HEK293 cells
LASV entry inh = blocks Lassa virus binding to or entry into cells | Lassa virus pseudotype entry inhibition, cell reporter | Potency, µM (doses to about 37.9 µM), actives largely listed as inhibitors | hit rate 1.2% among 300,000; calls by dose curve; tested in HEK293 cells; note: nearly all actives have a fitted effect of over 50% in size
Numbers stand for hits; 0 = inactive; ? = inconclusive; - = no result given; ! = a repeat was not active.

SMILES	FMDV antiviral	HCMV inh	Marburg entry inh	LASV entry inh
CCN(CC)S(=O)(=O)c1ccc(OC)c(NC(=O)CSc2cc(C)ccc2C)c1	0	0	?	0.21µM
COC(=O)C1=C2SC(C)C(=O)N2C(N)=C(C#N)C1c1ccc(OC)c(OC)c1 (stereo not given)	0	0	0	?
Nc1c(Cl)cc(C(=O)NC2CC2)cc1Cl	0	0	11.2µM	0
COc1ccc(Oc2c(C(F)(F)F)oc3c(CN4CCCC(C)C4)c(O)ccc3c2=O)cc1 (stereo not given)	0	-61	0	0
CCn1cc(CN2CCC(C(=O)Nc3cccc(-c4cccc(F)c4)c3)CC2)cn1	0	-63	0	0
CCCNC(=O)[C@H]1O[C@@H]1C(=O)N[C@H](C(=O)N1CCC[C@H]1C(=O)OC)[C@@H](C)CC	0	-	-	-
COc1ccc(Cl)cc1C(=O)OCC(=O)NC1CCCC(C)C1C (stereo not given)	?	0	0	0
CCCCC(=O)Nc1nc(-c2ccc(S(=O)(=O)N3CCOCC3)cc2)cs1	?	-90	0	?
O=C(NCCc1ccccc1)c1ccc2c(c1)OCCCO2	1.1µM	-93	?	?
O=C1CN(C(=O)CSc2nc3ccccc3c(=O)n2Cc2ccc(F)cc2)c2ccccc2N1	0	-63.5	?	?
CC(C)Nc1ccc(Nc2ccnc3cc4ccccc4cc23)cc1	0	-100	5.2µM	6.3µM
CCN(CC)C(=O)c1ccc(-c2nnc(Nc3ccc(O)cc3)c3ccccc23)cc1	0	-74.5	-	-
O=C1N/C(=N/N=C/c2ccc(O)cc2)SC1Cc1ccccc1 (stereo not given)	0	0	0	1.5µM
Cc1ccc(OC(C)C(=O)N2CCN(CCc3ccccn3)CC2)cc1C (stereo not given)	0	0	0	0
O=C(/C=C/c1cccs1)Nc1ccc(N2CCOCC2)c(S(=O)(=O)Nc2ccccc2Cl)c1	0	-78	?	?
CN1C(=O)c2ccccc2NC(=O)[C@]12O[C@@H]2c1ccccc1	0	0	-	-
Cc1ccc(C)n1-c1nnc(N2CCCC(C(=O)Nc3ccc(C(C)C)cc3)C2)s1 (stereo not given)	?	0	0	0
Cc1cc(-c2ccnc(-n3ncc(C(=O)NCCc4cccnc4)c3C)n2)c(C)s1	0	-	-	-
O=C(Cn1ccc2cc(S(=O)(=O)N3CCCCCC3)ccc21)NCCc1ccc(Cl)cc1	0	0	-	0
CC[N+](C)(CC)CCOC(=O)[C@@](O)(c1ccccc1)C1CCCCC1	-	-	0	-
CC(=O)OC[C@@H]1O[C@H](C/C=N\OCC[C@H]2C=C[C@H](OC(C)=O)[C@@H](COC(C)=O)O2)C=C[C@@H]1OC(C)=O	-	-	0	-
CC(=O)Nc1ccc(Nc2cc(C)nc3c(-c4ccc(Cl)cc4)cnn23)cc1	0	-70	?	?
Cn1c(CN2CCOCC2)nc2cc(NC(=O)COc3ccc([N+](=O)[O-])cc3)ccc21	?	-71	?	0
COc1cc(/C=C/C(=O)OCC(=O)c2c(N)n(C)c(=O)n(C)c2=O)ccc1OCC#N	0	0	6.3µM	?
COC(=O)[C@H]1[C@H](CO)[C@H]2Cn3c(cccc3=O)[C@H]2N1Cc1ccccc1Cl	-	0	-	-
SMILES	FMDV antiviral	HCMV inh	Marburg entry inh	LASV entry inh
COC(=O)CN(c1ccc2c(c1)OCCO2)S(=O)(=O)c1ccccc1	0	0	0	0
CCc1nn(CC(=O)N2CCCCC2)c(=O)c2cc3occc3n12	0	0	0	?
COc1ccccc1C(=O)Nc1ccc2c(c1)nc1n2CCN(Cc2ccccc2)C1	?	-68	?	?
C=CC1=C(C)C2=Cc3c(C=C)c(C)c4[n]3[Sn+2][n]3c(c(C)c(CCC(=O)O)c3=CC3=NC(=C4)C(C)=C3CCC(=O)O)=CC1=N2	0	-	-	-
Cc1c(NC(=O)c2cnn3c(C(F)(F)F)cc(-c4ccco4)nc23)c(=O)n(-c2ccccc2)n1C	?	-62	0	0
CCCNC(=O)c1ccc(Cn2cc(-c3ccc(C)cc3)ncc2=O)cc1	-	0	-	-
CCOC(=O)c1c(NC(=O)c2ccc(S(=O)(=O)N3CCC(C)CC3)cc2)sc2c1CCN(C(C)C)C2	0	0	-	0
CC(=O)N1c2ccc(S(=O)(=O)NCC3CCC(C(=O)NC(C)(C)C)CC3)cc2CC1C (stereo not given)	0	0	-	0
COc1ccc(CCC(=O)N/N=C(\C)c2ccc3c(c2)OCO3)cc1	0	0	0	0.35µM
CC1Cc2cc(-c3csc(NC(=O)Cc4cccs4)n3)ccc2N1S(C)(=O)=O (stereo not given)	5.62µM	-99.8	?	?
CCOC(=O)c1ccc(N2C(=O)c3[nH]nc(-c4ccc(OCC)cc4)c3C2c2cccs2)cc1 (stereo not given)	?	-65	?	?
Cc1cc(C(=O)NC2CCCc3c2cnn3-c2cccc(C)c2C)no1 (stereo not given)	0	-97	?	?
COc1ccc(C(CCNCc2ccc(N(C)C)cc2)C(C)C)cc1 (stereo not given)	?	-75	-	-
COC(=O)c1ccccc1NC1=C/C(=N\S(=O)(=O)c2cccs2)c2ccccc2C1=O	2.5µM	0	3.7µM	4.5µM
O=C(N/N=C/c1ccc(-c2ccc([N+](=O)[O-])cc2)o1)[C@H]1C[C@@H]1c1ccccc1	0	0	0	?
O=C(N/N=C/c1ccncc1)c1ccccc1	0	?	0	0
COCCN1C(=O)CCC1(C)c1nnnn1-c1c(C)cccc1C (stereo not given)	0	0	-	-
CCOC(=O)C1=C(N)N2C(=O)C(C)SC2=C(C(=O)OC)C1c1cccc(OC)c1 (stereo not given)	0	-86	-	-
COc1ccc(-n2cnc3cc([N+](=O)[O-])ccc32)cc1	0	?	0	0
CN1[C@@H]2CC(OC(=O)[C@H](CO)c3ccccc3)C[C@@H]1[C@H]1O[C@H]12 (stereo not given in full)	0	-	-	-
CCOC(=O)N1CCN(C(=O)c2ccc(Cn3c(=S)[nH]c4ccc(Br)cc4c3=O)cc2)CC1	?	-94.9	?	3.98µM
Cc1cc2c(c(-c3cnccn3)c1)OC(CNC(=O)c1ccccc1C(F)(F)F)C2 (stereo not given)	0	-	-	-
Cc1ccc(C)c(NC(=O)Cn2c(=O)n(CCCS(=O)(=O)C3CCCCC3)c(=O)c3ccccc32)c1	0	0	0	0
Cc1cccc(CN2C(=O)c3ccccc3S(=O)(=O)c3ccc(C(=O)N4CCCC4)cc32)c1	0	0	0	?
CCN(CC)CCOCCOC(=O)C1(c2ccccc2)CCCC1	0	0	15.8µM	?
SMILES	FMDV antiviral	HCMV inh	Marburg entry inh	LASV entry inh
COc1ccc(S(=O)(=O)NCC(=O)N(CC(=O)NCC2CCCO2)c2ccccc2C)cc1 (stereo not given)	0	0	0	0
COc1ccc(OC)c(S(=O)(=O)NCc2ccc3c(c2)CCN3C(=O)c2cccc(C)c2)c1	0	-80	-	?
COc1cccc(-c2c(-c3cc(OC)cc(OC)c3)n(C)c3ccc(-c4cnc(OC)nc4)cc23)c1	?	?	0	-
CCc1cc2c3c(c1)C1(C(=O)N3C(C)(C)C=C2C)C(C#N)=C(N)Oc2[nH]c(=O)[nH]c(=O)c21 (stereo not given)	0	-75	?	?
CCCNC(=O)C1(C)CCN(CCS(=O)(=O)c2ccc(C)cc2)C1 (stereo not given)	0	0	-	-
Cc1ccc(N(C)C(=O)N2CCN(S(=O)(=O)c3ccc(C)cc3)CC2)cc1	0	?	0	-
COc1cc(CN2CCCC(n3cc(C(=O)N4CCCC4)nn3)C2)cc(OC)c1 (stereo not given)	0	-	-	-
CCOC(=O)C(C)NC(=O)c1c2c(nc3ccccc13)C(=O)N(C1CCCCC1)C2 (stereo not given)	0	0	-	0
COC(=O)C1=C(C)N(Cc2ccccc2)C(=NCC2CC2)NC1c1ccc(Br)cc1 (stereo not given)	-	-	0	-
C[C@H]1C[C@@H](C)O[C@@]2(C1)C(=O)N(Cc1ccc(F)cc1)c1ccccc12	-	-	0	-
Cc1c(/C=N/NC(=O)c2cccnc2)c2ccccn2c1C(=O)c1ccc(F)cc1	-	-	0	0
CCOc1ccc(NS(=O)(=O)c2ccc3[nH]cc(C(=O)N(C)C4CCCCC4)c(=O)c3c2)cc1	0	0	-	0
